From PubChem BioAssay (NCI)
The panel holds about 79,000 compounds, 15% with a hit somewhere; the sample as a whole holds those more often. Unmarked numbers belong to inactive results. Activity calls are given as the source filed them. Cut-off read from the data, not from the text of the source: active = growth inhibition above about 70%; inactive = the rest.

Columns and labels:
[1] = NCI Yeast Anticancer Drug Screen. Data for the rad50 strain (AID 155);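 note: 0% = growth of vehicle-only cultures of the same strain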; conditions: S. cerevisiae rad50 strain growth inhibition, active compounds read high
Procedure, shortened: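 Inhibition values express reduced yeast growth in compound-treated cultures relative to vehicle-treated controls.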

[2] = NCI Yeast Anticancer Drug Screen. Data for the mec2-1 strain (AID 157); conditions: S. cerevisiae mec2-1 strain, active compounds read high
Procedure, shortened: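 Mutant yeast (mec2-1) grown with compound; growth inhibition relative to vehicle control reported.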

[3] = NCI Yeast Anticancer Drug Screen. Data for the sgs1 mgt1 strain (AID 161);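 note: 0% = growth of cultures given vehicle only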; conditions: S. cerevisiae sgs1 mgt1 strain, active compounds read high
Procedure, shortened: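 Yeast cells carrying a defined DNA-repair defect were exposed to test compounds. Growth inhibition was measured relative to vehicle-treated controls.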

[4] = NCI Yeast Anticancer Drug Screen. Data for the cln2 rad14 strain (AID 165);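 note: 0% = growth equal to vehicle treated cultures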; conditions: S. cerevisiae cln2 rad14 strain, active compounds read high
Procedure, shortened: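 Readout is yeast growth inhibition versus vehicle-treated controls, using a strain with cln2 and rad14 alterations exposed to compound.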

[5] = NCI Yeast Anticancer Drug Screen. Data for the bub3 strain (AID 167); conditions: S. cerevisiae bub3 mutant strain, active compounds read high
Procedure, shortened: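 Steps: expose the mutant yeast strain to compound; grow alongside vehicle-treated cultures; measure growth; express inhibition against the vehicle cultures.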

[6] = NCI Yeast Anticancer Drug Screen. Data for the mlh1 rad18 strain (AID 175); conditions: S. cerevisiae mlh1 rad18 strain growth inhibition, active compounds read high
Procedure, shortened: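 Genetically defined yeast (DNA repair-deficient) exposed to compounds; growth inhibition determined relative to vehicle.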

[7] = at 5.0 µM (retest, dose inferred, filed as 0.5)
[8] = at 50.0 µM (retest, dose inferred, filed as 5.0)

Row | Structure (SMILES) | growth inhibition [1, 7] | growth inhibition [1, 8] | growth inhibition ([1]; at 50.0 µM) | growth inhibition [2, 7] | growth inhibition [2, 8] | growth inhibition ([2]; at 50.0 µM) | growth inhibition [3, 7] | growth inhibition [3, 8] | growth inhibition ([3]; at 50.0 µM) | growth inhibition [4, 7] | growth inhibition [4, 8] | growth inhibition ([4]; at 50.0 µM) | growth inhibition [5, 7] | growth inhibition [5, 8] | growth inhibition ([5]; at 50.0 µM) | growth inhibition [6, 7] | growth inhibition [6, 8] | growth inhibition ([6]; at 50.0 µM)
1 | COc1ccc([As]=[As]c2ccc(OC)cc2)cc1 (stereo not drawn) | -23% | 97% (active) | 99.3% (active) | 5% | 97% (active) | 99.3% (active) | -18% | 99% (active) | 99.2% (active) | -25% | 94% (active) | 99.2% (active) | -12% | 98% (active) | 99.2% (active) | -9% | 99% (active) | 99.1% (active)
2 | O=[N+]([O-])c1ccc(N(CCO)CCO)c2c1no[n+]2[O-] | 39% | 92% (active) | 81.4% (active) | 25% | 70% (active) | 54.4% | 35% | 83% (active) | 69.2% | 8% | 44% | 44.3% | 4% | 40% | 61.5% | 42% | 90% (active) | 78.8% (active)
3 | CCCNC1=C(C)C(=O)C2=C(C1=O)[C@H](COC(N)=O)[C@]1(OC)[C@@H]3N[C@@H]3CN21 | 15% | 66% | 36.8% | 15% | 76% (active) | 38.9% | 11% | 64% | 39.6% | 5% | 79% (active) | 51.7% | 2% | 37% | 9.7% | 47% | 93% (active) | 79.8% (active)
4 | O=P1(N2CCOCC2)OC(c2ccccc2)=CCN1c1ccccc1 (stereo not drawn) | 3% | 4% | -0.15% | -1% | -1% | 47.1% | 5% | 81% (active) | 24.6% | -1% | -2% | 39% | 3% | 25% | 10.3% | -1% | 3% | -3.45%
5 | CS(=N)(=O)CCC(N)C(=O)O (stereo not drawn) | -162% | -152% | 11.4% | -50% | -48% | 9.8% | -65% | -45% | -3.9% | -69% | -61% | 18.7% | -73% | -78% | 2.1% | -153% | -114% | 14.6%
6 | O=C(N/N=C/c1cc(Br)cc(Br)c1[O-])c1ccccc1O.O=C(N/N=C/c1cc(Br)cc(Br)c1[O-])c1ccccc1O.[Ni+2] | 97% (active) | 98% (active) | 18.4% | 98% (active) | 98% (active) | 87% (active) | 98% (active) | 99% (active) | 61.2% | 93% (active) | 98% (active) | 31.6% | 96% (active) | 97% (active) | 85.5% (active) | 96% (active) | 98% (active) | 55.6%
